SMILES strings stand for the structures. The panel holds about 83,000 compounds, 20% with a hit somewhere; the sample as a whole holds those more often.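 The test compound was applied at a single concentration to cells in 96-well plates for 48 hours, and percent growth was recorded.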 Unmarked numbers belong to inactive results. Active and inactive are the calls of the source. How the source made its calls: active means growth percent below 10; inactive means the rest.

One assay deals with OVCAR-4 ovarian. The experiment in a line: NCI-60 one-dose screen, 48 h (100 = growth as untreated, 0 = no growth, -100 = all killed). The conditions noted are these: 10 µM unless noted.
`CN(C)c1ccc2nc3ccc(=[N+](C)C)c([N+](=O)[O-])c-3sc2c1`: the growth was 0.851% (active).
For `COc1cc(C(=O)/C=C/c2c(Cl)nc3sccn23)cc(OC)c1OC`, the growth was 90.6%.
Turning to `CNc1ccc(Nc2cccc(C)c2)c2c1C(=O)c1ccccc1C2=O`, the growth is 81.6%.
Same read-out and setting: with `Cc1cc(O)c(C2=NN(c3ccc(S(N)(=O)=O)cc3)C(c3ccccc3O)C2)cc1Cl` (centres undefined) the figure was 44%.
On the same count and under the same terms, the value for `CCN1C(=O)N(CC)C2Nn3c(s/c(=C4\C(=O)N(CCC(C)C)c5ccccc54)c3=O)=NC21` (centres undefined) was 63.5%.
The same measure, in the same setting: with `C=C(C)[C@@H]1CC[C@]2(N=C=O)CC[C@]3(C)[C@H](CC[C@@H]4[C@@]5(C)Cc6c([nH]c7ccccc67)C(C)(C)[C@@H]5CC[C@]43C)[C@@H]12` the figure was 72.7%; with `O=C1CSC(c2c(Cl)cccc2Cl)N1c1nc(Cl)cc(=O)[nH]1` (centres undefined), 130%; with `COc1ccc(OC)c(/C=C/C(=O)N/N=C/c2ccccc2)c1`, 78.2%.
As for `Oc1ccc(-c2nc3ccc4[nH]ncc4c3c3c2CCCC3)c2cccnc12`, the growth was 10.2%.
Same read-out and setting: with `Cc1cc(O)c(C2=NN(c3ccc(S(N)(=O)=O)cc3)C(/C=C/c3ccccc3)C2)cc1Cl` (centres undefined) the figure was 34.6%.
The same measure, in the same setting: the value for `COc1ccc(C2=Nn3c(nnc3-c3cc(Cl)cc(Cl)c3Cl)SC2)cc1` was 30.8%; that for `O=S(=O)(NCCCNc1cc(-c2c(-c3cccc(O)c3)nc3sccn23)ccn1)c1cccc2ccccc12` was 36.4%; that for `c1cc(-c2nnc(SSc3ncnc4nc[nH]c34)o2)ccn1` was 63.3%.
Still for that read-out and setting: with `CC[C@H](C)C(=O)O[C@H]1CCC=C2C=C[C@H](C)[C@H](CC[C@@H]3CC=CC(=O)O3)[C@H]21` the figure was 103%; with `COc1cc(CCC[P+](c2ccccc2)(c2ccccc2)c2ccccc2)c(OC)c(OC)c1OC`, 49.8%; with `COc1ccc(C(=O)/C=C/c2sc(Cl)nc2Cl)cc1`, 42.2%.
In the case of `COc1ccc(C(=S)N2CCN(c3cccc(C)c3)CC2)cc1OC`, the growth was 103%.
The same measure, in the same setting: with `Cc1cc2nc3ccc(N=Nc4ccc(N(C)C)cc4)cc3n(-c3ccccc3)c-2cc1=N` the figure was -93.2% (active); with `CC(=O)CC(c1cccs1)c1c(-c2ccccc2)[nH]c2ccccc12` (centres undefined), 82.6%; with `COc1ccc(-n2c(N)c(-c3nc4ccccc4[nH]3)cc(C#N)c2=O)cc1`, 77.5%.
As to `Cc1ncc(C(=O)Nc2ccc(CN3CCN(C)CC3)c(C(F)(F)F)c2)cc1C#Cc1ccc(N)nc1`, the growth was 12%.
Same read-out and setting: with `COC(=O)/C=C1\S/C(=N\Nc2ccc([N+](=O)[O-])cc2[N+](=O)[O-])N(C2CCCCC2)C1=O` the figure was 47.1%.
For the compound `COc1c(B(O)O)cc(F)cc1-c1nc2ccc3[nH]ncc3c2c2c1CCCC2`, the growth is 25.8%.
Still for that read-out and setting: with `CCCCCCN1C(=O)/C(=c2\sc3n(c2=O)C2C(NN=3)N(CC)C(=O)N2CC)c2ccccc21` (centres undefined) the figure was -35.5% (active); with `S=c1nc(-c2ccccc2)oc(=NC2CCCCC2)n1C1CCCCC1`, 33.9%.
The same measure, in the same setting: with `CNC(=O)c1[nH]cc(-c2ccccc2)c1-c1cc(OC)c2c(c1OC)OCO2` the figure was 106%; with `CCCCCCN(CCCCCC)c1ccc(/C=C2/SC(=O)NC2=O)c(C)c1`, 69.6%; with `CC(=O)OC[C@H]1OC(Sc2sc(C(=O)c3ccc(Br)cc3)c(N)c2-c2nc3ccccc3s2)[C@H](OC(C)=O)[C@@H](OC(C)=O)[C@H]1OC(C)=O` (some centres undefined), 46.9%.
Still for that read-out and setting: the value for `N#Cc1ccc(NC(=O)c2sc3nc4c(cc3c2N)C(=O)CCC4)cc1` was 106%; that for `NS(=O)(=O)c1ccc(-n2nc(-c3ccc(Cl)cc3)c3ccccc3c2=O)cc1` was 93.7%.
Take `COc1cccc(OC)c1C(=O)N[C@@H]1C(=O)N2[C@@H]1SC(C)(C)[C@@H]2C(=O)O`: the growth was 104%.
Same read-out and setting: with `N/C(=N\c1nc2ccccc2s1)NC(=O)Nc1cccc2ccccc12` the figure was 60.8%; with `COc1ccc(/C=C/c2c(C(=O)/C=C/c3ccc(C(F)(F)F)cc3)c(C)nc3ccccc23)cc1`, -6.41% (active).
Still for that read-out and setting: with `COc1c(B(O)O)cc(C)cc1-c1nc2ccc3[nH]ncc3c2c2c1CCCC2` the figure was 102%; with `COc1cc(C(=O)c2cc(C)c3[nH]c4ccc(O)cc4c3c2C)cc(OC)c1OC`, 48.3%.
Same read-out and setting: the value for `COc1ccc(/C=C/c2c(C(=O)/C=C/c3ccc(Cl)cc3)c(C)nc3ccccc23)cc1` was 40.6%.
Consider `O=c1ccc(N=Nc2ccc([N+](=O)[O-])cc2)ccc1O`, for which the growth is 29.6%.

The test system of a further assay is SK-OV-3 ovarian. Described as above. The conditions noted are these: 10 µM unless noted.
Take `CN(C)c1ccc2nc3ccc(=[N+](C)C)c([N+](=O)[O-])c-3sc2c1`: the growth was 59.2%.
Still for that read-out and setting: with `COc1cc(C(=O)/C=C/c2c(Cl)nc3sccn23)cc(OC)c1OC` the figure was 83.3%; with `CNc1ccc(Nc2cccc(C)c2)c2c1C(=O)c1ccccc1C2=O`, 86.4%; with `Cc1cc(O)c(C2=NN(c3ccc(S(N)(=O)=O)cc3)C(c3ccccc3O)C2)cc1Cl` (centres undefined), 34.1%.
The same measure, in the same setting: the value for `CCN1C(=O)N(CC)C2Nn3c(s/c(=C4\C(=O)N(CCC(C)C)c5ccccc54)c3=O)=NC21` (centres undefined) was 98.7%.
Still for that read-out and setting: with `C=C(C)[C@@H]1CC[C@]2(N=C=O)CC[C@]3(C)[C@H](CC[C@@H]4[C@@]5(C)Cc6c([nH]c7ccccc67)C(C)(C)[C@@H]5CC[C@]43C)[C@@H]12` the figure was 89.4%.
On to `O=C1CSC(c2c(Cl)cccc2Cl)N1c1nc(Cl)cc(=O)[nH]1` (centres undefined), for which the growth was 109%.
Still for that read-out and setting: the value for `COc1ccc(OC)c(/C=C/C(=O)N/N=C/c2ccccc2)c1` was 60%; that for `Oc1ccc(-c2nc3ccc4[nH]ncc4c3c3c2CCCC3)c2cccnc12` was -0.881% (active).
Still for that read-out and setting: the value for `Cc1cc(O)c(C2=NN(c3ccc(S(N)(=O)=O)cc3)C(/C=C/c3ccccc3)C2)cc1Cl` (centres undefined) was 17%; that for `COc1ccc(C2=Nn3c(nnc3-c3cc(Cl)cc(Cl)c3Cl)SC2)cc1` was 24.4%.
For the compound `O=S(=O)(NCCCNc1cc(-c2c(-c3cccc(O)c3)nc3sccn23)ccn1)c1cccc2ccccc12`, the growth is 58.2%.
Same read-out and setting: with `c1cc(-c2nnc(SSc3ncnc4nc[nH]c34)o2)ccn1` the figure was 32.8%; with `CC[C@H](C)C(=O)O[C@H]1CCC=C2C=C[C@H](C)[C@H](CC[C@@H]3CC=CC(=O)O3)[C@H]21`, 99.6%; with `COc1cc(CCC[P+](c2ccccc2)(c2ccccc2)c2ccccc2)c(OC)c(OC)c1OC`, 83.5%.
Regarding `COc1ccc(C(=O)/C=C/c2sc(Cl)nc2Cl)cc1`, the growth was 39%.
With `COc1ccc(C(=S)N2CCN(c3cccc(C)c3)CC2)cc1OC`, the growth is 88.5%.
Same read-out and setting: the value for `Cc1cc2nc3ccc(N=Nc4ccc(N(C)C)cc4)cc3n(-c3ccccc3)c-2cc1=N` was -78% (active); that for `CC(=O)CC(c1cccs1)c1c(-c2ccccc2)[nH]c2ccccc12` (centres undefined) was 90.1%; that for `COc1ccc(-n2c(N)c(-c3nc4ccccc4[nH]3)cc(C#N)c2=O)cc1` was 111%.
Still for that read-out and setting: the value for `Cc1ncc(C(=O)Nc2ccc(CN3CCN(C)CC3)c(C(F)(F)F)c2)cc1C#Cc1ccc(N)nc1` was 16.7%; that for `COC(=O)/C=C1\S/C(=N\Nc2ccc([N+](=O)[O-])cc2[N+](=O)[O-])N(C2CCCCC2)C1=O` was 96.8%; that for `COc1c(B(O)O)cc(F)cc1-c1nc2ccc3[nH]ncc3c2c2c1CCCC2` was 19.3%.
Same read-out and setting: with `CCCCCCN1C(=O)/C(=c2\sc3n(c2=O)C2C(NN=3)N(CC)C(=O)N2CC)c2ccccc21` (centres undefined) the figure was 54.8%.
Take `S=c1nc(-c2ccccc2)oc(=NC2CCCCC2)n1C1CCCCC1`: the growth is 87.7%.
Still for that read-out and setting: the value for `CNC(=O)c1[nH]cc(-c2ccccc2)c1-c1cc(OC)c2c(c1OC)OCO2` was 108%.
With `CCCCCCN(CCCCCC)c1ccc(/C=C2/SC(=O)NC2=O)c(C)c1`, the growth is 96.5%.
Still for that read-out and setting: with `CC(=O)OC[C@H]1OC(Sc2sc(C(=O)c3ccc(Br)cc3)c(N)c2-c2nc3ccccc3s2)[C@H](OC(C)=O)[C@@H](OC(C)=O)[C@H]1OC(C)=O` (some centres undefined) the figure was 57.3%; with `N#Cc1ccc(NC(=O)c2sc3nc4c(cc3c2N)C(=O)CCC4)cc1`, 106%.
Same read-out and setting: the value for `NS(=O)(=O)c1ccc(-n2nc(-c3ccc(Cl)cc3)c3ccccc3c2=O)cc1` was 96.9%.
The same measure, in the same setting: the value for `COc1cccc(OC)c1C(=O)N[C@@H]1C(=O)N2[C@@H]1SC(C)(C)[C@@H]2C(=O)O` was 99.5%; that for `N/C(=N\c1nc2ccccc2s1)NC(=O)Nc1cccc2ccccc12` was 40.4%.
`COc1ccc(/C=C/c2c(C(=O)/C=C/c3ccc(C(F)(F)F)cc3)c(C)nc3ccccc23)cc1`: the growth was 27.3%.
The same measure, in the same setting: with `COc1c(B(O)O)cc(C)cc1-c1nc2ccc3[nH]ncc3c2c2c1CCCC2` the figure was 63.5%.
Still for that read-out and setting: the value for `COc1cc(C(=O)c2cc(C)c3[nH]c4ccc(O)cc4c3c2C)cc(OC)c1OC` was 46.5%.
`COc1ccc(/C=C/c2c(C(=O)/C=C/c3ccc(Cl)cc3)c(C)nc3ccccc23)cc1`: the growth is 64.5%.
The same measure, in the same setting: with `O=c1ccc(N=Nc2ccc([N+](=O)[O-])cc2)ccc1O` the figure was 78.6%.

Values taken from PubChem BioAssay (NCI).
